From PubChem BioAssay
Active and inactive are the calls of the source.

Legend:
[1] = optical density shifts of acrAB sulA E. coli – strain DRC41, OD650, 48 h, E. coli filamentation inducer project, primary screen (AID 1152); conditions: higher = more signal, called active from +8 up or from −8 down;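 note: E. coli MC1000 strain DRC41 lacking acrAB efflux pump and sulA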
[2] = probe aLefty1 binding on compound microarray – biochemical, small-molecule microarray, 635/667 nm fluorescence, primary screen (AID 1153); conditions: higher = more signal;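 note: score merges spot fluorescence with signal-to-noise ratio from the scanned slide images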
[3] = plasmodial surface anion channel blockers, osmotic lysis – cell-based, P. falciparum Indochina, OD700, 1 h, primary screen (AID 1154); conditions: P. falciparum Indochina infected RBC osmotic lysis, higher = more signal, called active from +8 up or from −8 down
[4] = plasmodial surface anion channel blockers, osmotic lysis – cell-based, P. falciparum Indochina, OD700, 2 h, primary screen (AID 1155);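 note: lysis reports solute entry through the parasite surface anion channel PSAC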; conditions: P. falciparum Indochina infected erythrocytes, higher = more signal, called active from +8 up or from −8 down
[5] = changes in parasitized red cell lysis, either direction – P. falciparum Indochina, OD700, 3 h, PSAC antagonist project, primary screen (AID 1156); conditions: P. falciparum-infected erythrocytes, osmotic lysis, higher = more signal, called active from +8 up or from −8 down
[6] = plasmodial surface anion channel blockers, osmotic lysis – cell-based, P. falciparum Indochina, OD700, 18 h, primary screen (AID 1157); conditions: P. falciparum Indochina infected erythrocytes, osmotic lysis OD700, 18 h; higher = more signal, called active from +8 up or from −8 down
[7] = S6 kinase pathway phospho-S6 level changes – cell-based, A549, cytoblot, luminescence, serum-stimulated, primary screen (AID 1158); conditions: 5 h, higher = more signal;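 note: serum-stimulated A549 lung adenocarcinoma cells; signal is phosphorylated S6 detected by cytoblot immunostaining with HRP secondary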
[8] = molecular target: NADPH oxidase 2 (Homo sapiens) (UniProt P04839); assay: compounds shifting NOX2 Amplex Red fluorescence – cell-based, HEK293-NOX2, PMA-stimulated, NOX inhibitor project, primary screen (AID 1159); conditions: 45 min, higher = more signal, called active from +8 up or from −8 down; note: test concentration not given here
NADPH oxidase 2 (Homo sapiens), sequence (P04839 whole entry, looked up): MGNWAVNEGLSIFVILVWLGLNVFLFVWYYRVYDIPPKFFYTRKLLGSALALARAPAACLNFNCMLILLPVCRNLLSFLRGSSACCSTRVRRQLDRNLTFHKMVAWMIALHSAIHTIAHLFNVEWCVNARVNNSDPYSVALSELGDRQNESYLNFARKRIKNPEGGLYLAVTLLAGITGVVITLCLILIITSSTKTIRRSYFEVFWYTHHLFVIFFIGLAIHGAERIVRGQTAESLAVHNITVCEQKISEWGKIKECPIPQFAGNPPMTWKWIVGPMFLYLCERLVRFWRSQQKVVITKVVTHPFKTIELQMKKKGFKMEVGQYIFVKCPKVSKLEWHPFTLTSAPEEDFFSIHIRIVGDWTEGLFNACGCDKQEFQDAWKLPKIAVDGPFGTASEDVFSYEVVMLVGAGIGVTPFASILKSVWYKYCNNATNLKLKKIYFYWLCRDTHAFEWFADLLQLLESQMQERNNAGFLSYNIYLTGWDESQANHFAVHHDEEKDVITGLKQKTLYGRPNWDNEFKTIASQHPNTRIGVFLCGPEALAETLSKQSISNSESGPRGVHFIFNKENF

[9] = molecular target: NADPH oxidase 4 (Homo sapiens) (UniProt Q9NPH5); assay: compounds shifting NOX4 Amplex Red fluorescence – cell-based, HEK293-NOX4, tetracycline-induced, NOX inhibitor project, primary screen (AID 1160); conditions: HEK293-NOX4, Amplex Red H2O2 fluorescence, 45 min; higher = more signal, called active from +8 up or from −8 down
NADPH oxidase 4 (Homo sapiens), sequence (Q9NPH5 whole entry, looked up): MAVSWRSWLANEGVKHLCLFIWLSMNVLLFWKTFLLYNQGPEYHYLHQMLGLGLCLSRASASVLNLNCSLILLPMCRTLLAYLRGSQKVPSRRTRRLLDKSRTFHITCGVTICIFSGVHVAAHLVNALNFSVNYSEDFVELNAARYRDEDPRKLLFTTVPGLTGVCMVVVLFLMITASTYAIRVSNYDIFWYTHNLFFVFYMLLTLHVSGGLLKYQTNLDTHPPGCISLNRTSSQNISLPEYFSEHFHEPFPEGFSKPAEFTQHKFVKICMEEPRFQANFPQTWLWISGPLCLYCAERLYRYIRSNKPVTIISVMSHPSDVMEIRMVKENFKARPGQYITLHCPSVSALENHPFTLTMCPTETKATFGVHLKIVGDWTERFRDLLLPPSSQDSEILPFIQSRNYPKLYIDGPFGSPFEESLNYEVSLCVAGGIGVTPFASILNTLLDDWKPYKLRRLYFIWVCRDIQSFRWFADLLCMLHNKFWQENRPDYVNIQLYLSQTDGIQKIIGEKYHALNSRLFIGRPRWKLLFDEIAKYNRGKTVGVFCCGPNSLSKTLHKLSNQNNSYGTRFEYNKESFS

[10] = molecular target: NADPH oxidase 5 (Homo sapiens) (UniProt Q96PH1); assay: compounds shifting NOX5 Amplex Red fluorescence – cell-based, HEK293-NOX5, NOX inhibitor project, primary screen (AID 1161); conditions: HEK293-NOX5, ionomycin, 45 min, higher = more signal
NADPH oxidase 5 (Homo sapiens), sequence (Q96PH1 whole entry, looked up): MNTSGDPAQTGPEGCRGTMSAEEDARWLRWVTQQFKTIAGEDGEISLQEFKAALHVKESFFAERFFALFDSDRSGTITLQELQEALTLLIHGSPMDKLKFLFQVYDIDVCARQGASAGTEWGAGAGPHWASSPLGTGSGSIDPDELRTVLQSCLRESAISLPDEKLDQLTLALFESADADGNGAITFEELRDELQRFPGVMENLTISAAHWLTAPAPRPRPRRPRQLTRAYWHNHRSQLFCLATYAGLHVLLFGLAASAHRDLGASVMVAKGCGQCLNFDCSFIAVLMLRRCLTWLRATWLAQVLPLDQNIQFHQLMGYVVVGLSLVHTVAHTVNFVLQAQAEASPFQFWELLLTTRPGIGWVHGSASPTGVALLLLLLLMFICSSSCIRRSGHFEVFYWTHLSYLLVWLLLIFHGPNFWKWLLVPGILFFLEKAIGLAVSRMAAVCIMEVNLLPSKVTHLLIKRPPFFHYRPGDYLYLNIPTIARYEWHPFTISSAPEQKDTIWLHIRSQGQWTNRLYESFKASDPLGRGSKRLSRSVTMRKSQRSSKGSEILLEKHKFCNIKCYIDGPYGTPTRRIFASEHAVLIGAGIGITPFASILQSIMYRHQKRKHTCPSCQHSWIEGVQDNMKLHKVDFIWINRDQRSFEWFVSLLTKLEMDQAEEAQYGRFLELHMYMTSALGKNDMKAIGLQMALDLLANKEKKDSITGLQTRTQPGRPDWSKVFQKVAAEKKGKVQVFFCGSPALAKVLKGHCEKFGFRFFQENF

[11] = compound effects on lung adenocarcinoma cell viability – A549, calcein-AM fluorescence, 48 h, basal, profiling panel (AID 1162); conditions: higher = more signal; note: test concentration not given here
[12] = compound effects on differentiated 3T3-L1 adipocyte viability – cell-based, 3T3-L1 adipocytes, calcein-AM fluorescence, 48 h, basal, profiling panel (AID 1163); conditions: 3T3-L1 adipocytes viability, higher = more signal; note: test concentration not given here
[13] = compound effects on hepatocellular carcinoma cell viability – HepG2, calcein-AM fluorescence, 48 h, basal, profiling panel (AID 1164); conditions: higher = more signal; note: test concentration not given here
[14] = compound effects on multiple myeloma cell viability – MM1S, calcein-AM fluorescence, 48 h, basal, profiling panel (AID 1165); conditions: higher = more signal; note: test concentration not given here
[15] = calcein-AM signal in unstimulated myeloma cells – cell-based, calcein-AM fluorescence, 48 h, PK04 Diversity Set, profiling panel (AID 1166); conditions: RPMI8226 myeloma viability, higher = more signal;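 note: cells grown under basal conditions without added stimulus; test concentration not given here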
[16] = JC-1 mitochondrial signal, unstimulated HepG2 cells – cell-based, JC-1 fluorescence, 24 h, 100 nL compound, profiling panel (AID 1167); conditions: HepG2 mitochondrial potential, higher = more signal; note: test concentration not given here
[17] = JC-1 mitochondrial signal, unstimulated adipocytes – cell-based, JC-1 fluorescence, 3T3-L1 adipocytes, 24 h, 100 nL compound, profiling panel (AID 1168); conditions: JC-1 mitochondrial fluorescence, higher = more signal, called active from +8 up or from −8 down; note: test concentration not given here
[18] = JC-1 mitochondrial signal, unstimulated myeloma cells – cell-based, JC-1 fluorescence, RPMI8226, 24 h, 100 nL compound, profiling panel (AID 1169); conditions: JC-1 mitochondrial potential fluorescence, higher = more signal; note: test concentration not given here
[19] = JC-1 mitochondrial signal, unstimulated MM1S myeloma – cell-based, JC-1 fluorescence, 24 h, 100 nL compound, profiling panel (AID 1170); conditions: MM1S mitochondrial potential, higher = more signal; note: test concentration not given here
[20] = resazurin metabolic signal in A549 cells – cell-based, resazurin fluorescence, 24 h, PK04 Diversity Set, profiling panel (AID 1171); conditions: A549 viability, higher = more signal, called active from +8 up or from −8 down; note: test concentration not given here

SMILES | z-score [1] | composite z-score [2] | z-score [3] | z-score [4] | z-score [5] | z-score [6] | z-score [7] | z-score [8] | z-score [9] | z-score [10] | z-score [11] | z-score [12] | z-score [13] | z-score [14] | z-score [15] | z-score [16] | z-score [17] | z-score [18] | z-score [19] | z-score [20]
CO[C@H]1O[C@H](CO)[C@@H](OC(=O)Nc2cccc(F)c2)[C@H](OC(=O)Nc2ccc3c(c2)OCO3)[C@H]1OC(=O)Nc1ccc2c(c1)OCO2 | 0.903 (inactive) | 0.236 | 6.15 (inactive) | 0.462 (inactive) | 0.521 (inactive) | 0.643 (inactive) | -0.0353 | -3.15 (inactive) | -0.681 (inactive) | -2.02 | -0.598 | 0.424 | -1.86 | -1.17 | -2.11 | -0.216 | 0.712 (inactive) | -0.313 | -0.0179 | -1.14 (inactive)
CCOC(=O)C1=CC[C@@H](c2cccc(Br)c2)N(S(=O)(=O)c2ccc(C)cc2)[C@H]1c1ccc([N+](=O)[O-])cc1 | -1.22 (inactive) | 0.0509 | 1.27 (inactive) | 1.55 (inactive) | -0.0988 (inactive) | 1.29 (inactive) | -0.68 | 1.24 (inactive) | 0.77 (inactive) | 0.165 | -0.699 | -0.349 | -0.203 | -1.07 | -1.24 | 1.45 | 0.097 (inactive) | -0.841 | -1.57 | 0.851 (inactive)
C=C(C)[C@@H]1CC=C(C(O)C2C=CC3C(=O)N(C4CCCCC4)C(=O)C3N2Nc2ccc(OC)cc2)CC1 (stereo not given in full) | -0.441 (inactive) | 0.203 | 1.75 (inactive) | 0.415 (inactive) | 0.604 (inactive) | 0.56 (inactive) | -0.14 | 0.191 (inactive) | -1.34 (inactive) | -2.14 | -0.447 | -1.46 | 0.319 | 0.0801 | -0.0663 | -0.227 | -0.836 (inactive) | -0.393 | -1.4 | 0.784 (inactive)
O=C(N1CCOCC1)[C@@]1(CCS(=O)(=O)c2ccccc2)COC(c2ccc(OCCCO)cc2)=N1 | 1.04 (inactive) | -0.356 | 23.8 (active) | 9.6 (active) | 1.75 (inactive) | 1.3 (inactive) | -0.713 | -1.79 (inactive) | 0.44 (inactive) | -0.597 | 0.437 | -1.09 | -0.0333 | 0.205 | 0.108 | -0.33 | -0.4 (inactive) | 0.238 | -0.659 | 0.201 (inactive)
O=C(C=C(CC(O)c1cccc(Cl)c1)OCCF)OCCF (stereo not given) | 0.597 (inactive) | -0.0694 | 1.35 (inactive) | -0.385 (inactive) | -0.0116 (inactive) | -1.67 (inactive) | 0.785 | 0.176 (inactive) | -0.15 (inactive) | 0.305 | 0.595 | 0.642 | 0.989 | 0.947 | -0.667 | 0.586 | 0.869 (inactive) | 0.0309 | -0.273 | 0.135 (inactive)
CCCCC(=C=CC[C@H](O)c1cccc(OCCO)c1)C[C@H](O)COCc1ccccc1 | 0.483 (inactive) | -0.0984 | 15.3 (active) | 2.48 (inactive) | 0.658 (inactive) | 1.02 (inactive) | 0.949 | -2.67 (inactive) | -1.29 (inactive) | -2.41 | 0.803 | 0.403 | 0.0132 | -1.06 | -0.63 | 0.214 | 0.254 (inactive) | 0.746 | -0.378 | 1.4 (inactive)
C[C@@]1([C@@H](NC(=O)c2cccs2)c2ccc(-c3ccccc3)cc2)C[C@H]1C1CCCCC1 | -1.79 (inactive) | 0.371 | 1.41 (inactive) | -0.427 (inactive) | 1.13 (inactive) | -1.34 (inactive) | 2.17 | -4.07 (inactive) | -4.4 (inactive) | -1.59 | -1.23 | 0.437 | -0.644 | -2.17 | -4.43 | -0.734 | 0.395 (inactive) | -0.843 | -1.09 | 2.26 (inactive)
C=CC[C@@]1(C(=O)NCC(O)CO)N=C(c2ccc(OCCCO)cc2)O[C@@H]1c1ccccc1 (stereo not given in full) | 0.529 (inactive) | 0.366 | 22.6 (active) | 4.36 (inactive) | 1.12 (inactive) | 0.394 (inactive) | -0.0453 | 0.325 (inactive) | 1.02 (inactive) | 1.69 | 0.183 | 1.07 | -0.412 | 0.281 | -0.561 | -0.152 | 0.622 (inactive) | 0.49 | 1.18 | 0.295 (inactive)
CN(C)C(=O)[C@@]1(Cc2ccccc2N=[N+]=[N-])N=C(c2ccc(OCCCO)cc2)O[C@H]1c1ccccc1N=[N+]=[N-] | 0.0086 (inactive) | -0.213 | 31.3 (active) | 29.7 (active) | 2.54 (inactive) | 3.39 (inactive) | 0.246 | -1.34 (inactive) | -0.493 (inactive) | -2 | -0.0639 | 1.45 | -1.38 | -3.16 | -4.47 | 1.45 | 0.918 (inactive) | -1.26 | -1.03 | -0.406 (inactive)
